Results on 37 compounds are retold here after PubChem BioAssay (NCI).

Compounds without any hit were thinned out: in the full panel of roughly 83,000, 20% have a hit.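 Assay: single dose, 48 h. Readout: percent growth (0 = no net growth; negative = cell death). Active: <10.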 A number with no mark means an inactive call. The source made the active and inactive calls.

In the first assay the test system is SN12C renal. The experiment in a line: NCI-60 one-dose screen, 48 h (100 = growth as untreated, 0 = no growth, -100 = all killed). Particulars: 10 µM unless noted.
In the case of `CC[C@H](C)C(=O)O[C@H]1CCC=C2C=C[C@H](C)[C@H](CC[C@@H]3CC=CC(=O)O3)[C@H]21`, the growth was 67.7%.

On to `COc1cc(CCC[P+](c2ccccc2)(c2ccccc2)c2ccccc2)c(OC)c(OC)c1OC`, for which the growth is 77.5%.

For `COc1ccc(C(=O)/C=C/c2sc(Cl)nc2Cl)cc1`, the growth was 18%.

As to `COc1ccc(C(=S)N2CCN(c3cccc(C)c3)CC2)cc1OC`, the growth is 75%.

For `Cc1cc2nc3ccc(N=Nc4ccc(N(C)C)cc4)cc3n(-c3ccccc3)c-2cc1=N`, the growth was -52.8% (active).

With `CC(=O)CC(c1cccs1)c1c(-c2ccccc2)[nH]c2ccccc12` (stereo unspecified), the growth is 93%.

With `COc1ccc(-n2c(N)c(-c3nc4ccccc4[nH]3)cc(C#N)c2=O)cc1`, the growth was 85%.

Take `Cc1ncc(C(=O)Nc2ccc(CN3CCN(C)CC3)c(C(F)(F)F)c2)cc1C#Cc1ccc(N)nc1`: the growth was 2.89% (active).

Consider `COC(=O)/C=C1\S/C(=N\Nc2ccc([N+](=O)[O-])cc2[N+](=O)[O-])N(C2CCCCC2)C1=O`, for which the growth is 21.6%.

Turning to `COc1c(B(O)O)cc(F)cc1-c1nc2ccc3[nH]ncc3c2c2c1CCCC2`, the growth was 11.6%.

Regarding `CCCCCCN1C(=O)/C(=c2\sc3n(c2=O)C2C(NN=3)N(CC)C(=O)N2CC)c2ccccc21` (stereo unspecified), the growth was 19.1%.

Turning to `S=c1nc(-c2ccccc2)oc(=NC2CCCCC2)n1C1CCCCC1`, the growth is 67.9%.

`CNC(=O)c1[nH]cc(-c2ccccc2)c1-c1cc(OC)c2c(c1OC)OCO2`: the growth is 91.1%.

Regarding `CCCCCCN(CCCCCC)c1ccc(/C=C2/SC(=O)NC2=O)c(C)c1`, the growth is 80.7%.

For `CC(=O)OC[C@H]1OC(Sc2sc(C(=O)c3ccc(Br)cc3)c(N)c2-c2nc3ccccc3s2)[C@H](OC(C)=O)[C@@H](OC(C)=O)[C@H]1OC(C)=O` (stereo partly specified), the growth is 95.1%.

With `N#Cc1ccc(NC(=O)c2sc3nc4c(cc3c2N)C(=O)CCC4)cc1`, the growth was 98.3%.

With `NS(=O)(=O)c1ccc(-n2nc(-c3ccc(Cl)cc3)c3ccccc3c2=O)cc1`, the growth was 93.4%.

With `COc1cccc(OC)c1C(=O)N[C@@H]1C(=O)N2[C@@H]1SC(C)(C)[C@@H]2C(=O)O`, the growth is 97.7%.

With `N/C(=N\c1nc2ccccc2s1)NC(=O)Nc1cccc2ccccc12`, the growth was 44%.

Take `COc1ccc(/C=C/c2c(C(=O)/C=C/c3ccc(C(F)(F)F)cc3)c(C)nc3ccccc23)cc1`: the growth is -42.9% (active).

In the case of `COc1c(B(O)O)cc(C)cc1-c1nc2ccc3[nH]ncc3c2c2c1CCCC2`, the growth was 52%.

On to `COc1cc(C(=O)c2cc(C)c3[nH]c4ccc(O)cc4c3c2C)cc(OC)c1OC`, for which the growth was 25%.

On to `COc1ccc(/C=C/c2c(C(=O)/C=C/c3ccc(Cl)cc3)c(C)nc3ccccc23)cc1`, for which the growth is 17.2%.

For `O=c1ccc(N=Nc2ccc([N+](=O)[O-])cc2)ccc1O`, the growth is 4.86% (active).

The test system of a further assay is UO-31 renal. The assay is described as above. The following applies: 10 µM unless noted.
With `CN(C)c1ccc2nc3ccc(=[N+](C)C)c([N+](=O)[O-])c-3sc2c1`, the growth was 51.7%.

In the case of `COc1cc(C(=O)/C=C/c2c(Cl)nc3sccn23)cc(OC)c1OC`, the growth is 60.4%.

As for `CNc1ccc(Nc2cccc(C)c2)c2c1C(=O)c1ccccc1C2=O`, the growth was 58.3%.

On to `Cc1cc(O)c(C2=NN(c3ccc(S(N)(=O)=O)cc3)C(c3ccccc3O)C2)cc1Cl` (stereo unspecified), for which the growth was 9.61% (active).

As to `CCN1C(=O)N(CC)C2Nn3c(s/c(=C4\C(=O)N(CCC(C)C)c5ccccc54)c3=O)=NC21` (stereo unspecified), the growth was 54.3%.

For `C=C(C)[C@@H]1CC[C@]2(N=C=O)CC[C@]3(C)[C@H](CC[C@@H]4[C@@]5(C)Cc6c([nH]c7ccccc67)C(C)(C)[C@@H]5CC[C@]43C)[C@@H]12`, the growth is 64.8%.

Take `O=C1CSC(c2c(Cl)cccc2Cl)N1c1nc(Cl)cc(=O)[nH]1` (stereo unspecified): the growth was 79.8%.

On to `COc1ccc(OC)c(/C=C/C(=O)N/N=C/c2ccccc2)c1`, for which the growth was 56.6%.

For the compound `Oc1ccc(-c2nc3ccc4[nH]ncc4c3c3c2CCCC3)c2cccnc12`, the growth was -30.4% (active).

`Cc1cc(O)c(C2=NN(c3ccc(S(N)(=O)=O)cc3)C(/C=C/c3ccccc3)C2)cc1Cl` (stereo unspecified): the growth is 78.2%.

`COc1ccc(C2=Nn3c(nnc3-c3cc(Cl)cc(Cl)c3Cl)SC2)cc1`: the growth is 5.61% (active).

For the compound `O=S(=O)(NCCCNc1cc(-c2c(-c3cccc(O)c3)nc3sccn23)ccn1)c1cccc2ccccc12`, the growth is 27.6%.

Turning to `c1cc(-c2nnc(SSc3ncnc4nc[nH]c34)o2)ccn1`, the growth is 30%.

With `CC[C@H](C)C(=O)O[C@H]1CCC=C2C=C[C@H](C)[C@H](CC[C@@H]3CC=CC(=O)O3)[C@H]21`, the growth was 71.8%.

In the case of `COc1cc(CCC[P+](c2ccccc2)(c2ccccc2)c2ccccc2)c(OC)c(OC)c1OC`, the growth was 43.7%.

In the case of `COc1ccc(C(=O)/C=C/c2sc(Cl)nc2Cl)cc1`, the growth is 51.9%.

In the case of `COc1ccc(C(=S)N2CCN(c3cccc(C)c3)CC2)cc1OC`, the growth was 76%.

With `Cc1cc2nc3ccc(N=Nc4ccc(N(C)C)cc4)cc3n(-c3ccccc3)c-2cc1=N`, the growth was -91.2% (active).

As for `CC(=O)CC(c1cccs1)c1c(-c2ccccc2)[nH]c2ccccc12` (stereo unspecified), the growth is 71.5%.

Take `COc1ccc(-n2c(N)c(-c3nc4ccccc4[nH]3)cc(C#N)c2=O)cc1`: the growth was 77.8%.

For the compound `Cc1ncc(C(=O)Nc2ccc(CN3CCN(C)CC3)c(C(F)(F)F)c2)cc1C#Cc1ccc(N)nc1`, the growth is -27% (active).

Take `COC(=O)/C=C1\S/C(=N\Nc2ccc([N+](=O)[O-])cc2[N+](=O)[O-])N(C2CCCCC2)C1=O`: the growth is 19.2%.

Take `COc1c(B(O)O)cc(F)cc1-c1nc2ccc3[nH]ncc3c2c2c1CCCC2`: the growth was 5.35% (active).

For the compound `CCCCCCN1C(=O)/C(=c2\sc3n(c2=O)C2C(NN=3)N(CC)C(=O)N2CC)c2ccccc21` (stereo unspecified), the growth is -2.09% (active).

As for `S=c1nc(-c2ccccc2)oc(=NC2CCCCC2)n1C1CCCCC1`, the growth is 46.5%.

As for `CNC(=O)c1[nH]cc(-c2ccccc2)c1-c1cc(OC)c2c(c1OC)OCO2`, the growth was 83.8%.

On to `CCCCCCN(CCCCCC)c1ccc(/C=C2/SC(=O)NC2=O)c(C)c1`, for which the growth was 64.1%.

Turning to `CC(=O)OC[C@H]1OC(Sc2sc(C(=O)c3ccc(Br)cc3)c(N)c2-c2nc3ccccc3s2)[C@H](OC(C)=O)[C@@H](OC(C)=O)[C@H]1OC(C)=O` (stereo partly specified), the growth is 61.4%.

With `N#Cc1ccc(NC(=O)c2sc3nc4c(cc3c2N)C(=O)CCC4)cc1`, the growth was 104%.

As to `NS(=O)(=O)c1ccc(-n2nc(-c3ccc(Cl)cc3)c3ccccc3c2=O)cc1`, the growth is 52.6%.

With `COc1cccc(OC)c1C(=O)N[C@@H]1C(=O)N2[C@@H]1SC(C)(C)[C@@H]2C(=O)O`, the growth is 84.9%.

For the compound `N/C(=N\c1nc2ccccc2s1)NC(=O)Nc1cccc2ccccc12`, the growth is 53.4%.

`COc1ccc(/C=C/c2c(C(=O)/C=C/c3ccc(C(F)(F)F)cc3)c(C)nc3ccccc23)cc1`: the growth was -87.7% (active).

Take `COc1c(B(O)O)cc(C)cc1-c1nc2ccc3[nH]ncc3c2c2c1CCCC2`: the growth is 23.5%.

For `COc1cc(C(=O)c2cc(C)c3[nH]c4ccc(O)cc4c3c2C)cc(OC)c1OC`, the growth is 22.2%.

As for `COc1ccc(/C=C/c2c(C(=O)/C=C/c3ccc(Cl)cc3)c(C)nc3ccccc23)cc1`, the growth is -21.3% (active).

For `O=c1ccc(N=Nc2ccc([N+](=O)[O-])cc2)ccc1O`, the growth was 17.1%.
